High-throughput results (PubChem)
A selection: hits, their analogues and other compounds. The true share with any hit is near 1.8%.
PGK inhibitor: inhibitors of T. brucei phosphoglycerate kinase; PGK/GAPDH coupled, Kinase-Glo luminescence, 60 min; Potency, µM (highest dose often 57.5 µM), usual class: inhibitors; 0.043% of 380,000 active; also: nearly all actives have a fitted effect of over 60% in size
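Luminescent ATP detection (Kinase-Glo Plus) follows a 60-minute room-temperature incubation, with wells lacking PGK as controls. Buffer: 100 mM TEA (pH 7.6), 5 mM MgCl2, 0.01% Tween-20. Coupling enzyme GAPDH (100 nM final) supplies unstable 1,3-BPG in-well.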
GLP1R ag: agonists of human GLP-1 receptor. P43220. HEK293 GLP-1R CRE-luciferase, luminescence, 4-6 h; cells express a hypersensitive GLP-1R form. Potency, µM (doses to about 45.6 µM), most hits filed as activators. 0.007% of 380,000 active. AID 624172
Tb PFK block: blocks T. brucei phosphofructokinase. O15648. AID 485367. Potency, µM (series often up to 57.5 µM), usual class: inhibitors. 0.17% of 330,000 active. T. brucei PFK, ADP-Glo luminescence; also: nearly all actives have a fitted effect of over 60% in size
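PFK 1.25 nM, F6P 0.5 mM, ATP 0.1 mM, 0.1 M TEA pH 8.0, 5 mM MgCl2, 0.01% Tween20, 0.1% BSA; 45 min RT. ADP-Glo readout. qHTS titration up to 57 uM; curves fitted, compounds curve-classed.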
HEK293 tox: cytotoxic in the GLP-1 receptor inverse agonist counter-screen | HEK293 cAMP-luciferase reporter cells, luminescence, 24 h | Potency, µM (doses to about 38.3 µM), hits mostly inhibitors | 0.13% of 410,000 active | AID 624418;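 also: loss of luciferase light is scored as toxicity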
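To flag toxic compounds, the library was rerun on cells for 24 hr at 37 deg C and 5% CO2. Viability-linked luminescence was captured 12 min after adding luciferase detection reagent.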
GLP1R inv ag: GLP-1 receptor (human) inverse agonism; Potency, µM (doses to about 38.3 µM), actives largely listed as inhibitors; P43220; HEK293 GLP-1R CRE-luciferase, luminescence, 24 h; GLP-1R form is constitutively active; AID 624417; 1.6% of 410,000 active; also: nearly all actives have a fitted effect of over 55% in size
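Cells are plated, allowed 12 hours at 37 deg C, then treated with compounds for 24 hr before luciferase detection reagent is added and luminescence is read after 12 min at room temperature. The HEK293 line carries constitutively active GLP-1R with a cAMP-responsive reporter.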
Pin1 inh: human Pin1 inhibition; Pin1 FP peptide displacement, HiFluor488, 10 min; Potency, µM (series often up to 115 µM), most hits filed as inhibitors; 0.009% of 390,000 active; Q13526; active = well fitted inhibition curve with a large enough effect in the polarisation, with a control signal flat, not every such curve was filed as active; inconclusive = small, poorly fitted or top-dose-only effect, or effect the other way, or a change in a side signal; inactive = no such curve, though single readings can be large or run the other way; the % refers to the polarisation
Target sequence (Q13526 whole entry, looked up): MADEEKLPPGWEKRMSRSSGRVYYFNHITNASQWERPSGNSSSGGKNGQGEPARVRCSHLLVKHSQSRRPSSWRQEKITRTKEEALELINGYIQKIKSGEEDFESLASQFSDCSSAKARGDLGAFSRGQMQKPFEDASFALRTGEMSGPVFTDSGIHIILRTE
Numbers stand for hits; n = inactive; u = inconclusive; x = no result shown. Unless noted, calls follow the shape of the dose curve; as a rule, active = well fitted curve in the direction sought with a large enough effect; inconclusive = small, poorly fitted or top-dose-only effect, or another doubt; inactive = no such curve, though single readings can be large; an effect the other way counts as inactive or inconclusive.

SMILES | PGK inhibitor | GLP1R ag | Tb PFK block | HEK293 tox | GLP1R inv ag | Pin1 inh
c1ccc(Nc2nc(N3CCNCC3)nc(N3CCOCC3)n2)cc1 | n | n | n | n | 2.51µM | n
CC(C)C[C@H](CO)N(Cc1ccccc1)S(=O)(=O)N(Cc1ccccc1)[C@@H](CO)CC(C)C | n | n | n | u | 5.62µM | u
CCNC(=O)NCCCOc1cccc(CN2CCCCC2)c1 | x | n | x | x | x | x
Cc1[nH][nH]c(=O)c1C(c1c(C)[nH][nH]c1=O)c1cn(Cc2ccc(F)cc2)c2ccccc12 | n | n | n | u | 2µM | n
COc1ccccc1CNC(=S)NCc1ccc(Cl)cc1 | n | n | n | n | 10µM | n
Cc1nn(C(C)C(=O)NCCCN2CCCCC2C)c(=O)c2c1sc1ccccc12 (stereo not given) | n | n | n | n | n | n
O=C(CSc1nc2c(sc3ccccc32)c(=O)n1CCCC(=O)NC1CCCC1)Nc1ccc(F)cc1 | n | x | x | n | n | n
NC(=O)C1CCN(c2nnc(-c3ccc4c(c3)OCCCO4)s2)CC1 | x | x | x | x | x | n
Cc1ccc(C)c(CSc2nc3c([nH]c4ccccc43)c(=O)n2C)c1 | n | x | x | n | n | n
O=C(NC(c1ccc(Cl)cc1)c1ccsc1)C1CCN(Cc2ccc(Oc3ccccc3)cc2)CC1 (stereo not given) | x | n | x | n | 10µM | x
O=c1c2ccccc2nc2sc(NCc3ccc([S+](=O)([O-])c4ccccc4)cc3)nn12 | x | x | x | x | x | n
CN[C@H]1C[C@H]2c3[nH]c4ccc(-c5cccc(C)c5)cc4c3CCN2C[C@H]1[C@H](C)O | n | n | x | u | 11µM | x
Cc1ccc(CNC(=O)C(Cc2ccccc2)n2cccc2)cc1 (stereo not given) | n | n | n | n | u | n
CCOc1ccc(CN2CCN(Cc3cc4c(cc3Cl)OCO4)CC2CCO)cc1 (stereo not given) | n | n | n | n | 7.9µM | n
CN=C(NC)NCc1ccccc1 | x | n | x | x | x | x
O=C(CSc1ncnc2c1cnn2CCc1ccccc1)Nc1cccc(C(F)(F)F)c1 | n | n | n | n | 7.94µM | n
O=C(c1nc(-c2ccc(Cl)cc2)n2c1CCCCC2)N1CCN(c2ccccc2)CC1 | n | x | x | n | n | n
CN1C(=O)/C(=C2/C=Cc3ccccc3N2CCCS(=O)(=O)O)SC1=S | n | n | n | 8.9µM | n | u
CS/C(Nc1cc(Cl)ccc1Cl)=C(/C#N)C(=O)c1ccco1 | n | n | n | n | 6.3µM | n
CN1C(=O)Cc2cc(S(=O)(=O)CCC(=O)Nc3ccc(Cl)cc3)ccc21 | n | x | x | n | n | n
Cc1c(C(=O)Nc2ccc(F)c(Cl)c2)sc2nc3n(c(=O)c12)CCC3 | n | x | x | n | n | n
COC(=O)C1=C(C)N(c2ccc(Cl)c(Cl)c2)C(=O)C1 | n | n | n | n | 12.6µM | n
c1ccc2nc(N3CCCC3)c(N3CCCCC3)nc2c1 | n | n | x | n | 11.2µM | n
O=C(CCCN1C(=O)/C(=C\c2ccccc2)SC1=S)Nc1ccc(O)cc1 | n | n | n | 10µM | u | n
CC1(C)C2CCC1(C)C(OCCNCCOC(=O)Nc1ccccc1)C2 (stereo not given) | n | n | n | n | 11µM | n
SMILES | PGK inhibitor | GLP1R ag | Tb PFK block | HEK293 tox | GLP1R inv ag | Pin1 inh
CC(C)C[C@@H](CN1CCCC1CN1C(=S)NC[C@@H]1Cc1ccc(O)cc1)N1C[C@H](Cc2ccc(O)cc2)N(CCc2ccccc2)C1=S (stereo not given in full) | n | n | x | u | 7.94µM | n
Cc1cccc(NC(c2ccccc2F)c2ccc3ccc(C)nc3c2O)n1 (stereo not given) | n | x | x | n | n | n
Cc1ccc(C(=O)Nc2ncc([N+](=O)[O-])s2)cc1 | n | n | n | n | 1.1µM | n
Cc1cccc(Nc2nc(N3CCOCC3)nc(N3CCOCC3)n2)c1 | n | n | n | n | 5.62µM | n
O=C(CCCN1CCN(c2ccccc2)CC1)c1ccc(F)cc1 | n | n | x | n | n | x
CCOc1ccc2[nH]c(=O)c(CN(Cc3cccs3)Cc3nnnn3C(C)(C)CC)cc2c1 | n | n | n | 11µM | u | n
C=CCNC(=S)N/N=C/c1ccc(C(C)(C)C)cc1 | n | n | n | u | 3.5µM | n
O=S(=O)(c1ccc2c(c1)OCCO2)N1CCN(S(=O)(=O)c2ccc(F)cc2F)CC1 | x | x | x | x | x | n
